# Measured values taken from PubChem BioAssay (EPA / NIEHS).
# Where “and” joins values, the source holds several entries; their conditions need not be identical. Equal values may be shown once. Some compounds were tested as several samples or in several runs, with calls that do not always agree. Calls of active or inactive are those of the source. The calls were made as follows: active = hit-call score of the fitted dose curve at least 0.9, where 1 is the maximum; inactive = score below 0.9.
# Columns and labels:
# [1] = ATG_E_Box_CIS: Attagene CIS-FACTORIAL HepG2 Assay for human Enhancer Box (E-box) (AID 2282936); details: HepG2 E-box cis-reporter transcription, actives raise or lower the signal
# Procedure, shortened: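 Fluorescent reporter fragments separated by capillary electrophoresis gave the signal; mRNA came from HepG2 cells transfected with cis-element reporters and treated 24 h. Curves fitted bidirectionally relative to DMSO controls.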
# [2] = ATG_M_61_CIS: Attagene CIS-FACTORIAL HepG2 Assay for M61 Transcription Factor (Internal Marker) (AID 2282937); details: HepG2 Attagene CIS-FACTORIAL M61 internal marker reporter; actives raise or lower the signal
# Procedure, shortened: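 Multiplexed reporter mRNA assay, HepG2 human hepatoma cells, 24 h treatment. Signal: FAM-labelled, HpaI-digested RT-PCR fragments by CE. Fit: bidirectional, baseline DMSO.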
# [3] = ATG_EGR_CIS: Attagene CIS-FACTORIAL HepG2 Assay for human Early Growth Response 1 (EGR1) (AID 2282938); details: HepG2 Attagene CIS-FACTORIAL EGR reporter mRNA; actives raise or lower the signal
# Procedure, shortened: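 Multiplexed cis-reporter system in human hepatoma HepG2 cells, transiently transfected. Cells are dosed for 24 h; reporter transcripts are amplified, fluorescently tagged and sized by capillary electrophoresis, with DMSO as negative control.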
# [4] = ATG_M_19_CIS: Attagene CIS-FACTORIAL HepG2 Assay for M19 Transcription Factor (Internal Marker) (AID 2282939); details: HepG2 Attagene CIS-FACTORIAL M19 internal marker reporter; actives raise or lower the signal
# Procedure, shortened: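 Internal marker readout, fitted in both directions against DMSO, from HepG2 cells carrying transfected cis-element reporter constructs; RT-PCR and capillary electrophoresis of reporter mRNA after 24 h exposure.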
# [5] = ATG_ERE_CIS: Attagene CIS-FACTORIAL HepG2 Assay for Estrogen Response Element (ERE) (AID 2282940); details: HepG2 ERE cis-reporter, Attagene RNA transcript; actives raise or lower the signal
# Procedure, shortened: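 After 24 h compound treatment, RNA from transfected HepG2 cells was reverse-transcribed, reporter cDNA PCR-amplified, FAM-labelled, HpaI-cut and resolved by capillary electrophoresis. ERE-driven cis reporter transcripts reflect endogenous factors; gain or loss scored against DMSO.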
# [6] = ATG_Ets_CIS: Attagene CIS-FACTORIAL HepG2 Assay for human Erythroblast Transformation Specific (ETS) (AID 2282941); details: HepG2 ETS cis-reporter transcription, actives raise or lower the signal
# Procedure, shortened: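 RT-PCR/capillary electrophoresis fluorescence read-out of reporter mRNA; HepG2 transient multi-reporter transfection; 24 h compound exposure; gain or loss of signal fitted bidirectionally relative to DMSO.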
# [7] = molecular target: Hepatocyte nuclear factor 3-beta (Homo sapiens) (UniProt Q9Y261); test: ATG_FoxA2_CIS: Attagene CIS-FACTORIAL HepG2 Assay for human Forkhead box A2 (FOXA2) (AID 2282942); details: HepG2 cis-reporter transcription factor activity, 24 h; actives raise or lower the signal
# Hepatocyte nuclear factor 3-beta (Homo sapiens), sequence (Q9Y261 whole entry, looked up): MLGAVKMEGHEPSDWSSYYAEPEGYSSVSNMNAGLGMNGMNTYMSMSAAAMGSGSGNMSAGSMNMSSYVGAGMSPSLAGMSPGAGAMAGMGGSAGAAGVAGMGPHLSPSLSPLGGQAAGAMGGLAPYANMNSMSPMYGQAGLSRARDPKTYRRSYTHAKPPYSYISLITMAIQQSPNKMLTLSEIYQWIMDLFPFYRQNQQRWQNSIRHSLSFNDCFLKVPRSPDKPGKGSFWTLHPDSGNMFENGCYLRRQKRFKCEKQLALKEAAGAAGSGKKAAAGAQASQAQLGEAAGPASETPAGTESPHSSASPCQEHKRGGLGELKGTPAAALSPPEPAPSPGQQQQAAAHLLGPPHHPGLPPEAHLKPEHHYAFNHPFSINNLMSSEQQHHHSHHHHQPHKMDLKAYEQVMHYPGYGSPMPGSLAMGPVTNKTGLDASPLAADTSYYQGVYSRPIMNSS
# Procedure, shortened: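 Multiplexed cis-element reporter assay in transiently transfected HepG2. Twenty-four hours post-dosing, RNA was reverse-transcribed, amplified, FAM-labelled, HpaI-digested and separated by CE. Activity gain or loss relative to DMSO.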
# [8] = ATG_GATA_CIS: Attagene CIS-FACTORIAL HepG2 Assay for human GATA Binding Protein (AID 2282944); details: HepG2 GATA cis-element reporter, Attagene multiplex mRNA; actives raise or lower the signal
# Procedure, shortened: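 Reporter transcripts from a GATA cis-regulated unit, among multiplexed reporters in transfected HepG2 cells, were measured by RT-PCR with capillary electrophoresis after 24 h dosing. Induction or loss scored relative to DMSO.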
# [9] = ATG_GLI_CIS: Attagene CIS-FACTORIAL HepG2 Assay for human Zinc Finger Protein GLI1 (AID 2282945); details: HepG2, Attagene cis-factorial reporter mRNA, GLI element; actives raise or lower the signal
# Procedure, shortened: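 Bidirectional curve fits relative to DMSO, using reporter mRNA levels from RT-PCR plus capillary electrophoresis. Cells were HepG2 transiently carrying cis-regulated reporter constructs, harvested 24 h after dosing.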
# [10] = ATG_GRE_CIS: Attagene CIS-FACTORIAL HepG2 Assay for human Glucocorticoid Response Elements (GRE) (AID 2282947); details: HepG2 GRE cis-reporter, Attagene multiplex mRNA; actives raise or lower the signal
# Procedure, shortened: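 Multiplexed cis-reporter mRNA induction, HepG2, 24 h post-dose. RT-PCR, FAM-labelled, HpaI-digested amplicons by CE. Bidirectional fit vs DMSO.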
# [11] = ATG_M_32_CIS: Attagene CIS-FACTORIAL HepG2 Assay for M32 Transcription Factor (Internal Marker) (AID 2282949); details: HepG2 Attagene cis-factorial M32 reporter, mRNA; actives raise or lower the signal;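 also: background control marker of the multiplexed CIS panel rather than a real target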
# Procedure, shortened: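 Transient MRTU transfection of HepG2; 24 h compound treatment; TriZol RNA, oligo(dT) RT, reporter PCR, 6-FAM primer extension, HpaI cut, CE. Gain/loss of signal vs DMSO.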
# [12] = ATG_M_06_CIS: Attagene CIS-FACTORIAL HepG2 Assay for M06 Transcription Factor (Internal Marker) (AID 2282950); details: HepG2 Attagene CIS-FACTORIAL M06 internal marker reporter; actives raise or lower the signal
# Procedure, shortened: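 Serves as a background control readout. Transfected HepG2 exposed to compounds for 24 h, then reporter transcripts quantified by fluorescent RT-PCR and capillary electrophoresis. Both directions fitted against DMSO baseline.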
# [13] = molecular target: Hypoxia-inducible factor 1-alpha (Homo sapiens) (UniProt Q16665); test: ATG_HIF1a_CIS: Attagene CIS-FACTORIAL HepG2 Assay for human Hypoxia Inducible Factor 1 (HIF1A) (AID 2282951); details: HepG2 Attagene cis-factorial HIF1a reporter transcription; actives raise or lower the signal
# Hypoxia-inducible factor 1-alpha (Homo sapiens), sequence (Q16665 whole entry, looked up): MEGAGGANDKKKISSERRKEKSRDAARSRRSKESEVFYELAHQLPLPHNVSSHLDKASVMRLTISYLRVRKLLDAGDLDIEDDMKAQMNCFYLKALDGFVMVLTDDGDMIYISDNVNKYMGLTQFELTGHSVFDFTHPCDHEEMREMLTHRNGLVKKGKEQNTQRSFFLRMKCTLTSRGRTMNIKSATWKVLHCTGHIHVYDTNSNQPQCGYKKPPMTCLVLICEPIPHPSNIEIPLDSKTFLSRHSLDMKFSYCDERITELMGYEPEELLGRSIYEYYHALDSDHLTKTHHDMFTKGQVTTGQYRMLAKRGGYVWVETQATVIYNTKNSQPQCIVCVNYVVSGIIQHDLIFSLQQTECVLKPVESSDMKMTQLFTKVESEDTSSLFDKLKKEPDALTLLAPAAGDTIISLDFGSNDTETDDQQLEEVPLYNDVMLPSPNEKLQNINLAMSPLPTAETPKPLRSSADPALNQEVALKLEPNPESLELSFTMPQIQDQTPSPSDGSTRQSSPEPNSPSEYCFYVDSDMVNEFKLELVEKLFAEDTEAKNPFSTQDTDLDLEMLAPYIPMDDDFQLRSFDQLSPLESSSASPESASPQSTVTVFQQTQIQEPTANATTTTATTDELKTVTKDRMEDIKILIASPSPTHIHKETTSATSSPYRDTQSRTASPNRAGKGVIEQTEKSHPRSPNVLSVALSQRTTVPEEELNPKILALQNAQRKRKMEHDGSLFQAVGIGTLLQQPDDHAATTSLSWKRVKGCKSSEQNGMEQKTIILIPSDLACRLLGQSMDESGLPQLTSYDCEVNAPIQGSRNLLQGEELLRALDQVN
# Procedure, shortened: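 Cis-element reporter constructs were transiently transfected into HepG2 cells, which were treated for 24 h; reporter RNA was reverse-transcribed, amplified, labelled and resolved by capillary electrophoresis.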
# [14] = molecular target: Hepatocyte nuclear factor 6 (Homo sapiens) (UniProt Q9UBC0); test: ATG_HNF6_CIS: Attagene CIS-FACTORIAL HepG2 Assay for human Hepatocyte Nuclear Factor 6 (HNF6) (AID 2282952); details: HepG2 Attagene cis-factorial HNF6 reporter transcription; actives raise or lower the signal
# Hepatocyte nuclear factor 6 (Homo sapiens), sequence (Q9UBC0 whole entry, looked up): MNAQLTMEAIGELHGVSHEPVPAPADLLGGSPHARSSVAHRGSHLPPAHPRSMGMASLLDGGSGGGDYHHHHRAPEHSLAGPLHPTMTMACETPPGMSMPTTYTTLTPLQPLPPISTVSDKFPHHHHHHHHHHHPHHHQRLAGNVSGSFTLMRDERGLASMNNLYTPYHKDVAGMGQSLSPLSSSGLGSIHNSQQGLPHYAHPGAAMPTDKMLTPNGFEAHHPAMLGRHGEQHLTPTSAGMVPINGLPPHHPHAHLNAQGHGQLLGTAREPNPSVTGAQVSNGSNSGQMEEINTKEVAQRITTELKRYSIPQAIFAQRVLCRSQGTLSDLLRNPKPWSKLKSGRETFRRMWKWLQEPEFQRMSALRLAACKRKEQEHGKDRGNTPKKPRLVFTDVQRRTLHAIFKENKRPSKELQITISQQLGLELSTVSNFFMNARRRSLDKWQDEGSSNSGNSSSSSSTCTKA
# Procedure, shortened: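 Activity values derive from bidirectional fitting against DMSO of reporter mRNA levels, measured by capillary electrophoresis of labelled RT-PCR products from HepG2 cells exposed 24 h.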
# [15] = molecular target: Heat shock factor protein 1 (Homo sapiens) (UniProt Q00613); test: ATG_HSE_CIS: Attagene CIS-FACTORIAL HepG2 Assay for human Heat Shock Transcription Factor 1 (HSE) (AID 2282953); details: HepG2 HSE cis-reporter, Attagene RNA transcription; actives raise or lower the signal
# Heat shock factor protein 1 (Homo sapiens), sequence (Q00613 whole entry, looked up): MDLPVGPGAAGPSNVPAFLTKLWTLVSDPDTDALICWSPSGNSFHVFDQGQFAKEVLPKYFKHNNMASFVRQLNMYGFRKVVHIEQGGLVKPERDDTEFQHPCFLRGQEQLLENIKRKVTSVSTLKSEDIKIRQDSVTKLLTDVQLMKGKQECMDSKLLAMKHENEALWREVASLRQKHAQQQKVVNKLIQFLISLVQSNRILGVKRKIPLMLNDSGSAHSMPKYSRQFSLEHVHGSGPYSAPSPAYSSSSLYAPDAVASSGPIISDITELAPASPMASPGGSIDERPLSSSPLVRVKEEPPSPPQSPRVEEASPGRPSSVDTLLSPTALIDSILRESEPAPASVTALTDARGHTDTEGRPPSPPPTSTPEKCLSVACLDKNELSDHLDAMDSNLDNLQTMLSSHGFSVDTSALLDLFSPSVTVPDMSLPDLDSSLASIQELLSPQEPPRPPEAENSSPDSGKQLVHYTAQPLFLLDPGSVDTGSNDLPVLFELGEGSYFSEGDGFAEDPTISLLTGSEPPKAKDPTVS
# Procedure, shortened: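 Endogenous transcription factor activity in transiently transfected HepG2, read as reporter mRNA by RT-PCR with fluorescent capillary electrophoresis after 24 h. Gain or loss of signal fitted versus DMSO baseline.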
# [16] = ATG_MRE_CIS: Attagene CIS-FACTORIAL HepG2 Assay for human Metal Responsive Element (MRE) (AID 2282954); details: HepG2 MRE cis-reporter transcription, Attagene multiplex; actives raise or lower the signal
# Procedure, shortened: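 Multiplexed cis-reporter assay in human HepG2 liver cells, 24 h incubation with test chemical. Reporter transcripts measured by RT-PCR and capillary electrophoresis; values from bidirectional curve fitting versus DMSO.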
# [17] = ATG_PBREM_CIS: Attagene CIS-FACTORIAL HepG2 Assay for human Phenobarbital-responsive Enhancer Module (PBREM) (AID 2282955); details: HepG2 PBREM cis-reporter, Attagene multiplexed transcription; actives raise or lower the signal
# Procedure, shortened: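 Multiplexed cis-reporter readout in human hepatoma HepG2 cells; PBREM-regulated transcript quantified after 24 h exposure by fluorescent RT-PCR fragment analysis. Signal changes up or down fitted relative to DMSO.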
# [18] = ATG_FoxO_CIS: Attagene CIS-FACTORIAL HepG2 Assay for human Forkhead box O (FoxO) (AID 2282943); details: HepG2 Attagene cis-reporter, FoxO element, mRNA; actives raise or lower the signal
# Procedure, shortened: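 Endogenous transcription factor activity read from multiplexed cis-promoter reporter transcripts in transiently transfected HepG2, 24 h after dosing. Reporter RNA measured via RT-PCR plus capillary electrophoresis of FAM-labeled products; gain or loss relative to DMSO.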
# [19] = molecular target: Bile acid receptor (Homo sapiens) (UniProt Q96RI1); test: ATG_IR1_CIS: Attagene CIS-FACTORIAL HepG2 Assay for human Nuclear Receptor Subfamily 1 Group H Member 4 (NR1H4), IR1 submotif (AID 2282946); details: IR1 reporter transcription, actives raise or lower the signal
# Bile acid receptor (Homo sapiens), sequence (Q96RI1 whole entry, looked up): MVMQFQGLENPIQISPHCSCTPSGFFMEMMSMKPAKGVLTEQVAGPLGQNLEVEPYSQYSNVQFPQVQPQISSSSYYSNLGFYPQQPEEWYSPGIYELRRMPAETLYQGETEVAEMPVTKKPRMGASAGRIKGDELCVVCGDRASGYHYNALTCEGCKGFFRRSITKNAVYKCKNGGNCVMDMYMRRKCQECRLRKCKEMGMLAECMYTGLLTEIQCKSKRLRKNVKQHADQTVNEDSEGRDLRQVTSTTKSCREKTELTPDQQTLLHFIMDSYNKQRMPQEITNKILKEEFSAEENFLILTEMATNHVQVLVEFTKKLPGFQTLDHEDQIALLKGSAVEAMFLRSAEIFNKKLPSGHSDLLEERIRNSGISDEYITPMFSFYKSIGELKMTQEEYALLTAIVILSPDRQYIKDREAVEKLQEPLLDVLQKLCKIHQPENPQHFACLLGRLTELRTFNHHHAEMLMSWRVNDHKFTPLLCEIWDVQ
# Procedure, shortened: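 HepG2 cells transiently transfected with multiplexed cis-element reporter units read endogenous transcription factor activity. After 24 h compound exposure, reporter mRNA was quantified by RT-PCR, fluorescent labelling, HpaI digestion and capillary electrophoresis; bidirectional fitting versus DMSO baseline.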
# [20] = ATG_ISRE_CIS: Attagene CIS-FACTORIAL HepG2 Assay for human Interferon Regulatory Factor 1 (IRF1) binding to an Interferon-Stimulated Response Element (ISRE) (AID 2282948); details: HepG2 ISRE cis-reporter (Attagene), mRNA transcription readout; actives raise or lower the signal
# Procedure, shortened: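 Read-out: fluorescent RT-PCR products resolved by capillary electrophoresis, reporting endogenous transcription factor activity via ISRE-driven reporter mRNA in transfected HepG2 cells dosed for 24 h; gain or loss fitted relative to DMSO.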
smiles,measurement,setting,value
CCC(=O)O[C@H]1CC[C@H]2[C@@H]3CCC4=CC(=O)CC[C@]4(C)[C@H]3CC[C@]12C,outcome,[1],inactive
same,outcome,[2],inactive
same,AC50,[3],100 µM (active) and 77.1 µM (active) and 129 µM (active)
same,outcome,[4],inactive
same,AC50,[5],9.04 nM (active) and 9.14 nM (active) and 8.84 nM (active)
same,outcome,[6],inactive
same,AC50,[7],187 µM (active)
same,outcome,[7],inactive
same,AC50,[8],140 µM (active)
same,outcome,[8],inactive
same,outcome,[9],inactive
same,AC50,[10],157 µM (active)
same,outcome,[10],inactive
same,outcome,[11],inactive
same,outcome,[12],inactive
same,AC50,[13],100 µM (active) and 122 µM (active)
same,outcome,[13],inactive
same,AC50,[14],169 µM (active) and 187 µM (active)
same,outcome,[14],inactive
same,AC50,[15],159 µM (active) [middle of 4 runs]
same,AC50,[16],136 µM (active) [middle of 4 runs]
same,AC50,[17],136 µM (active) and 100 µM (active)
same,outcome,[17],inactive
O=S(=O)(O)C(F)(F)C(F)(F)C(F)(F)C(F)(F)C(F)(F)C(F)(F)F,outcome,[1],inactive
same,outcome,[2],inactive
same,outcome,[3],inactive
same,outcome,[4],inactive
same,AC50,[5],100 µM (active) and 150 µM (active)
same,outcome,[5],inactive
same,outcome,[6],inactive
same,outcome,[7],inactive
same,outcome,[18],inactive
same,outcome,[8],inactive
same,outcome,[9],inactive
same,outcome,[19],inactive
same,outcome,[10],inactive
same,outcome,[20],inactive
same,outcome,[11],inactive
same,outcome,[13],inactive
same,outcome,[14],inactive
same,outcome,[15],inactive
same,outcome,[16],inactive
same,outcome,[17],inactive
CN(C)c1nc(=O)n(C2CCCCC2)c(=O)n1C,outcome,[1],inactive
same,outcome,[2],inactive
same,outcome,[3],inactive
same,outcome,[4],inactive
same,outcome,[5],inactive
same,outcome,[6],inactive
same,outcome,[7],inactive
same,outcome,[18],inactive
same,outcome,[8],inactive
same,outcome,[9],inactive
same,outcome,[19],inactive
same,outcome,[20],inactive
same,outcome,[11],inactive
same,outcome,[13],inactive
same,outcome,[14],inactive
same,outcome,[15],inactive
same,outcome,[16],inactive
same,outcome,[17],inactive
OCC(O)CO,outcome,[1],inactive
same,outcome,[2],inactive
same,outcome,[3],inactive
same,outcome,[4],inactive
same,AC50,[5],76.6 µM (active)
same,outcome,[5],inactive
same,outcome,[6],inactive
same,outcome,[7],inactive
same,outcome,[18],inactive
same,outcome,[8],inactive
same,outcome,[9],inactive
same,outcome,[19],inactive
same,outcome,[10],inactive
same,outcome,[11],inactive
same,outcome,[12],inactive
same,outcome,[13],inactive
same,outcome,[14],inactive
same,outcome,[15],inactive
same,outcome,[16],inactive
C1CC2OC2CC1C1CO1 (configuration not stated),outcome,[1],inactive
same,outcome,[2],inactive
same,outcome,[3],inactive
same,outcome,[4],inactive
same,outcome,[5],inactive
same,outcome,[6],inactive
same,outcome,[7],inactive
same,outcome,[18],inactive
same,outcome,[8],inactive
same,outcome,[9],inactive
same,outcome,[19],inactive
same,outcome,[20],inactive
same,outcome,[11],inactive
same,outcome,[12],inactive
same,outcome,[13],inactive
same,outcome,[14],inactive
same,outcome,[15],inactive
same,outcome,[16],inactive
same,outcome,[17],inactive
C=CC(N)=O,outcome,[1],inactive
same,outcome,[2],inactive
same,outcome,[3],inactive
same,outcome,[4],inactive
same,outcome,[5],inactive
same,outcome,[6],inactive
same,outcome,[7],inactive
same,outcome,[18],inactive
same,outcome,[8],inactive
same,outcome,[9],inactive
same,outcome,[10],inactive
same,outcome,[20],inactive
same,outcome,[11],inactive
same,outcome,[12],inactive
same,AC50,[13],26 µM (active)
same,outcome,[14],inactive
same,outcome,[15],inactive
same,outcome,[16],inactive
